PAX8 inh HTS: lowers PAX8-driven luciferase in RMG-I cells; 1.2% of 360,000 active; RMG-I TPO-luciferase reporter, SteadyGlo, 24 h; AID 652154; inhibition, % at 12.6 µM;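 active = mean replicate inhibition at least 60% with every replicate also reaching 60%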;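 note: luciferase light reporting Pax8 driven TPO promoter activity; plate controls were median of neutral control wells for no effect and mitoxantrone controls for full effect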
HIF-2a inh: blocks HIF-2a reporter activity | AID 624352 | 786-0 RCC cells HIF-2a reporter, luciferase luminescence, overnight | 0.72% of 360,000 active | inhibition, % at 18.8 µM;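 active = inhibition of the luminescence signal of 40% or more relative to plate controls, in a single-dose primary screen at 18.75 µM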
EWS-Fli inh: EWS/Fli transcriptional activity inhibition. A673 NR0B1-luciferase reporter, viability-normalised. inhibition, % at 12.6 µM. 0.67% of 350,000 active. AID 651661;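 active = mean inhibition of at least 50% after viability correction, with every replicate also passing that limit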;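 note: firefly luciferase signal divided by Alamar Blue viability fluorescence both relative to DMSO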
CF NFkB block: blocks PAF-induced NF-kB reporter in cystic fibrosis cells. KKLEB NF-kB-GFP reporter, GFP fluorescence overnight. inhibition, % at 5 µM. 0.86% of 360,000 active;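 active = at least 50% inhibition at 5 µM, scaled per plate between neutral and stimulator controls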;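 note: PAF is a Pseudomonas aeruginosa culture filtrate used as stimulus; plate controls were PAF-stimulated DMSO wells for no effect and unstimulated DMSO wells for full effect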
KKLEB tox: reduces viability of KKLEB cystic fibrosis airway cells. activity change (cytotoxicity), % at 5 µM. KKLEB CF airway cells viability, ATPlite luminescence, overnight; hits give low values; cells stimulated with P. aeruginosa culture filtrate. 0.36% of 360,000 active. AID 602141;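 active = corrected activity change at or below -50% at 5 µM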
An asterisk follows results filed as active. Sampled rows, rich in hits. Any-hit rate of the full collection: about 2.1%.

Screening CCOCCOC(=O)c1[nH]c2c(c1C)C(=O)CC(c1cccs1)C2 (stereo unspecified) returned PAX8 inh HTS 60, HIF-2a inh -2, EWS-Fli inh 53*, CF NFkB block 43 and KKLEB tox -11.
For C[C@H](CO)N1C[C@H](C)[C@H](CN(C)S(=O)(=O)c2ccc(Cl)cc2)Oc2ccc(NC(=O)CCC(F)(F)F)cc2CC1=O the results were PAX8 inh HTS 34 and EWS-Fli inh 59*.
C[C@@H]1CCCCO[C@@H](CN(C)CC2CCCCC2)[C@H](C)CN([C@H](C)CO)C(=O)c2cc(NC(=O)Nc3ccccc3)ccc2O1 was read as PAX8 inh HTS 86* and EWS-Fli inh 24.
O=C1ON=C(c2ccccc2)/C1=C/c1ccc(O)c(O)c1 was read as PAX8 inh HTS -5, HIF-2a inh 41*, EWS-Fli inh 18, CF NFkB block -17 and KKLEB tox 5.
`COC(=O)c1ccc(NCc2c(O)ccc(O)c2Br)cc1Cl` gave PAX8 inh HTS 6, HIF-2a inh -5, EWS-Fli inh 72*, CF NFkB block 22 and KKLEB tox -2.
CCOc1ccc2c(c1)-c1c(ssc1=S)C(C)(C)N2C(=O)c1ccco1 was read as PAX8 inh HTS 16, HIF-2a inh 17, CF NFkB block 53* and KKLEB tox -12.
COc1cc(CN2CC3(CN(C(=O)Nc4cccc(F)c4)C3)c3c(n(C)c4cc(OC)ccc34)[C@@H]2CO)cc(OC)c1 was read as EWS-Fli inh -2.
For Cc1onc(-c2ccccc2Cl)c1C(=O)N1CCN(c2ccccc2)CC1 the results were HIF-2a inh 26, CF NFkB block 0 and KKLEB tox 4.
For CCn1c(SCC(=O)Nc2cccc(NC(C)=O)c2)nc2c([nH]c3ccccc32)c1=O the results were PAX8 inh HTS 38, HIF-2a inh 17, EWS-Fli inh 13, CF NFkB block 61* and KKLEB tox -52*.
Screening CC(=O)Nc1ccc(NC(=O)c2ccc(NS(=O)(=O)c3cc(C(C)(C)C)cc(C)c3C)cc2)cc1 returned PAX8 inh HTS 68*, HIF-2a inh 17, EWS-Fli inh 9, CF NFkB block 4 and KKLEB tox 7.
For CC1(C)CC(N2CCCCC2)=CC(=[N+]2CCCCC2)C1 the results were PAX8 inh HTS 75*, HIF-2a inh 6, EWS-Fli inh 20, CF NFkB block -11 and KKLEB tox -7.
`Cc1cc(C(=O)Nc2cccc3c2O[C@H](CN(C)Cc2ccc4c(c2)OCO4)[C@H](C)CN([C@@H](C)CO)C3=O)n(C)n1` gave PAX8 inh HTS -7 and EWS-Fli inh 6.
Screening Cc1sc2ncnc(N3CCC(C(=O)Nc4ccccc4C(C)(C)C)CC3)c2c1C returned PAX8 inh HTS -4, HIF-2a inh 15, EWS-Fli inh -3, CF NFkB block 68* and KKLEB tox -22.
COc1ccccc1-c1ccc2c(c1)[C@H]1[C@H](CCN1S(=O)(=O)c1ccccc1F)[C@@H](CO)N2 was read as PAX8 inh HTS 53 and EWS-Fli inh 8.
Screening Cc1ccc(S(=O)(=O)N(C)C[C@@H]2Oc3c(NC(=O)c4cc(C)nn4C)cccc3C(=O)N([C@@H](C)CO)C[C@@H]2C)cc1 returned PAX8 inh HTS -5 and EWS-Fli inh -5.
Cc1ccc(S(=O)(=O)Nc2ccc3c(c2)C(=O)N([C@H](C)CO)C[C@@H](C)[C@H](CN(C)S(=O)(=O)c2ccc(C)cc2)OCCCC[C@H](C)O3)cc1 was read as PAX8 inh HTS 84* and EWS-Fli inh 9.
For COc1ccccc1C(=O)NNC(=S)NC(=O)c1sc2ccccc2c1Cl the results were PAX8 inh HTS 17, HIF-2a inh -34, CF NFkB block 48 and KKLEB tox -56*.
`C[C@@H]1CN([C@H](C)CO)C(=O)Cc2cc(NC(=O)NC3CCCCC3)ccc2O[C@@H]1CN(C)Cc1ccc(-c2ccccc2)cc1` gave PAX8 inh HTS 23 and EWS-Fli inh 6.
C[C@H]1CCCCO[C@H](CN(C)Cc2ccc3c(c2)OCO3)[C@@H](C)CN([C@@H](C)CO)C(=O)c2cc(NC(=O)Nc3ccc(C(F)(F)F)cc3)ccc2O1 was read as PAX8 inh HTS 67* and EWS-Fli inh 75*.

Screening data (PubChem BioAssay)
